This excerpt belongs to a sample that is enriched for hits.
aSyn UTR act = Activators via SNCA 5'UTR binding, MLPCN; actives 7.1% (n = 300,000); alpha-synuclein 5'UTR reporter, activators screen; activity score, % (tested at 7.5 µM), hits read low; in the data active means activity score below about -60%
* marks the source's active call; other numbers are inactive results.

SMILES	aSyn UTR act
Cc1nc(NC(=O)c2ccccc2)sc1-c1csc(Nc2cccc(F)c2)n1	-81.1*
CCc1ccc(NC(=O)c2cnc3n(c2=O)CCS3)cc1	-185.4*
Cc1nc2c(C(=O)N3CCCCC3)cnn2c(C)c1Cc1ccccc1F	-117.2*
CCN1CCN(Cc2ccc(OCc3ccccc3)cc2)CC1	-77.3*
COc1ccc(-c2nc(CS(=O)CC(=O)NCCCN3CCCC(C)C3)c(C)o2)cc1OC (stereo not drawn)	-101.0*
c1ccc2nc(-c3ccc4c(c3)OCO4)ccc2c1	-81.4*
O=C(CSCc1ccc(F)cc1)Nc1ccc(F)cc1	-76.3*
CC1CCc2c(nc3sc4c(c3c2N)CCCC4)C1 (stereo not drawn)	-125.1*
O=C(CSc1cccs1)Nc1cccc2ccccc12	-112.4*
CCOC(=O)c1sc(NC(=S)NC(=O)c2ccccc2)nc1C	-216.3*
Cc1cc(N/N=C/c2cccc(Br)c2)nc2ccccc12	-241.1*
Cc1ccc(/C(N)=N/OC(=O)COc2ccccc2Cl)cc1	-95.3*
COc1cc(-c2nc(-c3ccc(Br)o3)no2)cc(OC)c1OC	-76.3*
CC(C)c1ccc(/C=N/NC(=O)C2CCCC2)cc1	-171.1*
O=C(c1cnn(-c2cccc(F)c2)c1)c1ccccc1O	-194.0*
COc1ccc2c(c1)CC/C2=N\OC(=O)c1cccc(C)c1	-229.7*
Cc1ccc(-c2cc(C(=O)N/N=C/c3c(C)nn(-c4ccccc4)c3C)[nH]n2)cc1	66.1
O=C(Nn1c(SCc2cccc([N+](=O)[O-])c2)nc2ccccc2c1=O)c1ccccc1	-145.0*
COc1cccc(-c2nnc(-c3ccccc3[N+](=O)[O-])o2)c1	-136.4*
Cc1cccc(NC(=O)CCNC(=O)c2ccc(Br)cc2)c1	-92.6*
CC(C)c1ccc2nc(SCC(=O)NCC3CCCO3)c(C#N)cc2c1 (stereo not drawn)	-142.9*
O=C(N/N=C/c1ccccc1)c1n[nH]c2c1CCCC2	-87.5*
CCOc1ccc(C(=O)NCCc2ccccc2)cc1	61.1
COc1cccc(NC(=S)N/N=C2\CC3CCC2(C)C3(C)C)c1 (stereo not drawn)	-77.8*
COc1ccc(N=Nc2n(C)c3ccccc3[n+]2C)cc1	103.3
SMILES	aSyn UTR act
Brc1ccc(-c2csc(N3CCOCC3)n2)cc1	-131.9*
Cc1ccc(OCCn2c(=O)sc3ccccc32)cc1	-115.3*
Cc1sc(NC(=S)Nc2ccc(F)cc2)c(C(N)=O)c1C	-87.4*
COC(=O)/C(=C1/Oc2ccc(C(C)(C)C)cc2S1)C(F)(F)F	-224.4*
COCCNC(=O)c1cc2sc3ccccc3c2s1	-174.9*
C/C(N)=C(/C#N)C(=O)CSc1nnnn1-c1ccc(C)cc1	-89.8*
O=S(=O)(Cc1cc(-c2ccccc2)no1)c1ccccc1	-77.1*
CCCOC(=O)c1ccc(NC(=O)C2CCCO2)cc1 (stereo not drawn)	-110.4*
O=C(COc1ccccc1F)Nc1ccc2c(c1)OCCO2	-75.4*
Cc1ccc(C(=O)/C=C/c2ccc(-c3ccc(C)cc3)o2)cc1	-72.5*
c1ccc2c(Nc3nc4c(s3)CCCC4)cccc2c1	-157.0*
Cc1ccc(NC(=O)C2CCCN(C(=O)c3ccc(Cl)cc3)C2)cc1C (stereo not drawn)	-100.5*
CCc1ccccc1NC(=O)c1ccc([N+](=O)[O-])s1	-68.0*
O=C(N/N=C/c1ccc2c(c1)OCO2)C1CC1	-66.7*
CC1(C)CCCN(Cc2c(O)ccc3c(=O)c(-c4nc5ccccc5s4)c(N)oc23)C1	-125.1*
c1ccc2nc(-c3ccncc3)ccc2c1	-96.2*
COc1ccccc1OCCCOc1ccc(C)cc1Br	-138.8*
CCOC(=O)/C=C(\C)N1N=C(c2ccccc2)CC1c1ccccc1 (stereo not drawn)	-187.5*
Oc1ccccc1C1CC(c2cccs2)=NC(c2cccc(Br)c2)N1 (stereo not drawn)	-86.9*
COc1ccc(-c2oc3ccc(N4CCOCC4)cc3c2C#CC2(O)CCCCC2)cc1	-117.8*
CCN(C(=O)CSc1cc(C)c2cccc(C)c2n1)C1CCS(=O)(=O)C1 (stereo not drawn)	-79.6*
CCCOC(=O)c1ccc(-c2ccc(C=O)o2)cc1	-96.8*
O=C(NCCc1cnn(-c2ccccc2)c1)c1cc(COc2c(F)cccc2F)on1	-79.6*
Cc1c(C(=O)NCC(C)C)sc2nc(-c3ccc(F)cc3)cn12	-127.8*
Cc1cc(C)cc(C(=O)Nc2ccc(N3CCCC3)cc2)c1	-120.5*
SMILES	aSyn UTR act
O=C(Cn1cnc2ccccc2c1=O)c1ccc2c(c1)OCCO2	-129.8*
O=C(NC(=S)NCCc1ccccc1)c1ccco1	-79.6*
Cc1[nH]n(-c2nc(-c3ccc(Cl)cc3)cs2)c(=O)c1N=Nc1ccc(O)cc1	-118.2*
Cc1cccc2c1OCC/C2=N\NC(=O)COc1ccccc1Cl	-79.1*
Cn1c(O)c(N=Nc2ccccc2[N+](=O)[O-])c2ccccc21	-64.7*
COc1c(C(=O)NCCSC(C)(C)C)ccc2ccccc12	-61.7*
Cc1c(C(=O)Nc2ccccc2F)sc2nc3n(c(=O)c12)CCC3	-111.2*
Cc1c(C(=O)NCCC2=CCCCC2)cccc1[N+](=O)[O-]	-89.7*
S=C(NN=C1CCCCCC1)Nc1ccc(Cl)cc1	-70.6*
CC1CCN(C(=O)Nc2ccc3nsnc3c2)CC1	-126.3*
O=C(Nc1nc(-c2ccccn2)cs1)c1ccc(Cl)s1	67.7
c1ccc(Cc2nnc(-c3ccccc3)o2)cc1	-120.0*
COc1ccc(C2=Nn3c(nnc3-c3ccccn3)SC2)cc1OC	56.3
CCOC(=O)c1cnn(-c2ncnc3c2cnn3C)c1N	-93.8*
C#CCSc1nnc(-c2cccc3ccccc23)o1	-103.9*
CSc1ccc(-c2nc(CSCC(=O)N3CCOCC3)c(C)o2)cc1	-77.5*
CC(=O)Oc1ccc(C(=O)Nc2cc(C)on2)cc1	-83.8*
Fc1ccc(COc2ccc(-c3nnco3)cc2)c(Cl)c1	-96.4*
O=C(NCCc1ccccc1)C(=O)c1c[nH]c2ccccc12	-199.5*
CC1(C)NC(=O)N(CCCOc2ccc(Br)cc2Cl)C1=O	-148.1*
Cc1ccc2nc(NC(=O)c3ccc(Cl)s3)sc2c1	-132.7*
COc1cc(C(=O)NCC(=O)N2CCN(S(=O)(=O)c3cc(C)ccc3C)CC2)cc(OC)c1OC	-75.0*
COc1ccc(N/C=C\C(=O)c2ccc3ccccc3c2)cc1	-211.7*
COc1ccc(C(=O)Nc2nccs2)cc1OC	-71.4*
COc1ccc(NC(=O)N2CCCCC2)cc1	-65.5*
SMILES	aSyn UTR act
COc1ccc(-c2nnc(SC)o2)c(OC)c1	-85.2*
CCn1c(O)c(C=Nc2ccccc2)sc1=S	-153.3*
CN(CCc1ccccc1)C(=O)c1cc(COc2ccc(F)cc2Cl)on1	-82.2*
COC(=O)c1ccc(NC(=O)c2ccc3c(c2)OCO3)cc1	-143.7*
CC(=O)Nc1cc(C)c2nc(NC(C)=O)sc2c1	-89.5*
COC(=O)c1sccc1NC(=O)c1csc(C)c1	-80.2*
O=C(Nc1ccc(-c2nc3ccccc3[nH]2)cc1)c1ccc2c(c1)OCO2	-102.5*
